Results published in PubChem BioAssay (NCI).
The panel holds about 83,000 compounds, 20% with a hit somewhere; the sample as a whole holds those more often.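 48-hour exposure, single concentration, 96-well plates; percent growth endpoint where 0 means no net growth. Active: below 10.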 A number with no mark means an inactive call. Calls of active or inactive are those of the source.

tested on: NCI-H23 lung; experiment: NCI-60 one-dose screen, 48 h (100 = growth as untreated, 0 = no growth, -100 = all killed); details: 10 µM unless noted

Row | Structure (SMILES) | growth
1 | Cc1nn(-c2ccccc2)c(Cl)c1/C=C/C(=O)c1ccc(F)cc1 | 94.6%
2 | COc1cc2oc(-c3cccc(C(=O)Nc4ccc(Br)cc4)c3)cc(=O)c2c(OC)c1OC | 77.7%
3 | CC1=C(C(=O)/C=C/c2c[nH]c3ccccc23)C(c2ccccc2)NC(=S)N1 (stereo not drawn) | 94.5%
4 | CCCCCN1C=C/C(=C\C(=O)N(C)c2ccc(Oc3ccccc3)cc2)c2ccccc21 | 68.4%
5 | Cn1cc(-c2nc(-c3c[nH]c4c(Cl)nccc34)cs2)c2cc(Br)ccc21 | 99.8%
6 | COc1ccc(/C=C2\Oc3cc(OCCCN4CCCCC4)ccc3C2=O)cc1OC | 92.1%
7 | Cc1cc2nc3c4cc(C=O)ccc4n(CCN(C)C)c3nc2cc1C | 17.4%
8 | S=c1cc(S)c2cc(Br)ccc2[nH]1 | 81.5%
9 | O=C(/C(=C\c1ccc([N+](=O)[O-])cc1)S(=O)Cc1ccc(Cl)cc1)c1ccc(Cl)cc1 (stereo not drawn) | 84.5%
10 | COc1cc(CC(=O)c2ccc(O)c(OC)c2)ccc1O | 103%
11 | O=C(NCCc1ccccc1)Nc1ccc2cc3ccc(NC(=O)NCCc4ccccc4)cc3nc2c1 | 10.3%
12 | C=C(C)[C@@H]1CC[C@]2(C(=O)N3CCN(C)CC3)CC[C@]3(C)[C@H](CC[C@@H]4[C@@]5(C)C/C(=C/c6cccnc6)C(=O)C(C)(C)[C@@H]5CC[C@]43C)[C@@H]12 | 78.5%
13 | COc1cc2nc(-c3ccc(Cl)cc3)cc(OCCCN3CCC(O)CC3)c2cc1OC | 76.1%
14 | O=S(=O)(NCCNc1nccc(-c2c(-c3cccc(O)c3)nc3occn23)n1)c1ccccc1 | 93.5%
15 | NC(=NCCCOc1ccc(F)cc1)Nc1ccc(Cl)cc1 | 46%
16 | C#Cc1cccc(NC(=O)c2cccc(NC(=O)CCl)c2)c1 | -77.6% [8.25 µM] (active)
17 | CCN1Cc2nc3sc(C)c(C)c3c(=O)n2C=C1C | 46.8%
18 | O=C1Nc2cc(-c3cccc([N+](=O)[O-])c3)ccc2/C1=C/c1ccc[nH]1 | 48.4%
19 | C[C@H]1[C@H](C)CC[C@]2(C(=O)NCC#CCN3CCN(C)CC3)CC[C@]3(C)C(=CC[C@@H]4[C@@]5(C)Cc6c([nH]c7ccccc67)C(C)(C)[C@@H]5CC[C@]43C)[C@H]12 | 100%

Row | Structure (SMILES) | growth
20 | COc1cc(/C=C/c2cc(O)c(C(C)=O)c(O)c2)cc2c1O[C@]1(C)CC[C@@H](O)C(C)(C)[C@H]1C2 | 73.6%
21 | N#CC1=C(N)Oc2c(cnn2-c2ccc([N+](=O)[O-])cc2[N+](=O)[O-])C1c1ccccc1 (stereo not drawn) | 104%
22 | COc1ccc(C(=O)c2cc(C)c(OC)c(C)c2)c(OC)c1N(C(=O)CCl)C(=O)CCl | 20.8%
23 | CCC(=O)Oc1ccc(/C(=C(\C)c2ccccc2)c2ccc(OCCN3CCCCC3)cc2)cc1 | 75.1%
24 | Cc1ccc(NC(=O)c2cc(-c3nc4ccccc4s3)c(=O)n(NS(=O)(=O)c3ccc(Cl)cc3)c2N)cc1 | 102%
25 | O=C1Nc2ccc(F)cc2/C1=C\c1c(-c2ccccc2)nc2ccccn12 | 53.4%
26 | O=C(NO)c1ccc(-n2nc(-c3ccccc3)c3ccccc32)cc1 | 49.9%
27 | O=C1Nc2ccccc2/C1=C\c1c(-c2ccc(F)cc2)nc2ccccn12 | 49.1%
28 | Oc1cccc(CCc2ccc(Oc3cc(CCc4cccc(O)c4)cc(O)c3O)cc2)c1 | 89%
29 | CCCCCCCC(=O)OCC/C=C/C1OC1C1OC(=O)/C=C\C=C\C(=O)N(C(C)=O)C(=O)/C=C(/C)CCC2OC2C1OC(=O)NC(C)=O (stereo not drawn) | 84.6%
30 | Cc1ccc(NS(=O)(=O)c2ccc(-c3cnc(C4CC4)o3)cc2)cc1C(F)(F)F | 72.8%
31 | CNC(=O)c1cncc(Cn2nc(C)c(NC(=O)c3ccc(COc4ccc(C(F)(F)F)cc4C)cc3)c2C)c1 | 49.3%
32 | Cc1cc(C)c(S(=O)(=O)Oc2ccccc2[N+](=O)[O-])c(C)c1 | 32.9%
33 | C=C1C(=O)O[C@H]2[C@H]1CC/C(CNC(=O)C(C)c1ccc(CC(C)C)cc1)=C\CC[C@@]1(C)O[C@@H]21 (stereo partly drawn) | 51.4%
34 | NC(=S)N1N=C(c2ccccc2)CC1c1cn(-c2ccccc2)nc1-c1ccc(OCc2ccccc2)cc1 (stereo not drawn) | 104%
35 | CN1CCN(C(=O)[C@]23CCC(C)(C)C[C@H]2C2=CC[C@@H]4[C@@]5(C)C/C(=C/c6cccnc6)C(=O)C(C)(C)[C@@H]5CC[C@@]4(C)[C@]2(C)CC3)CC1 | 72.8%
36 | O=C1Nc2cc(-c3cccc(O)c3)ccc2/C1=C/c1ccc[nH]1 | 4.68% (active)
37 | COc1ccc(/C=C/c2nc(Nc3ccc(S(=O)(=O)NC(C)=O)cc3)c3ccccc3n2)cc1 | 85.9%
38 | CCNC(=O)Oc1ccc(/C(=C(\C)c2ccccc2)c2ccc(OCCN3CCCCC3)cc2)cc1 | 73.6%
